The campaign covered roughly 360,000 compounds. About 420 (0.12%) were called active. This is one part of a sample in which actives are shown more often than they occur. Rule as the data show it: active = inhibition above about 30%; inconclusive = no clear call, values can overlap the other calls; inactive = below that.
These molecules were tested against Lethal factor (Bacillus anthracis) (UniProt P15917) (assay: Bacillus anthracis LF protease inhibitors, primary screen, biochemical, multiplex microsphere, MLPCN library (AID 588501; also: plate controls were buffer without enzyme for full effect and enzyme alone for no effect)). Conditions: multiplex microsphere protease cleavage assay, at 10 µM, hits give high values.
Lethal factor (Bacillus anthracis), sequence (P15917 whole entry, looked up): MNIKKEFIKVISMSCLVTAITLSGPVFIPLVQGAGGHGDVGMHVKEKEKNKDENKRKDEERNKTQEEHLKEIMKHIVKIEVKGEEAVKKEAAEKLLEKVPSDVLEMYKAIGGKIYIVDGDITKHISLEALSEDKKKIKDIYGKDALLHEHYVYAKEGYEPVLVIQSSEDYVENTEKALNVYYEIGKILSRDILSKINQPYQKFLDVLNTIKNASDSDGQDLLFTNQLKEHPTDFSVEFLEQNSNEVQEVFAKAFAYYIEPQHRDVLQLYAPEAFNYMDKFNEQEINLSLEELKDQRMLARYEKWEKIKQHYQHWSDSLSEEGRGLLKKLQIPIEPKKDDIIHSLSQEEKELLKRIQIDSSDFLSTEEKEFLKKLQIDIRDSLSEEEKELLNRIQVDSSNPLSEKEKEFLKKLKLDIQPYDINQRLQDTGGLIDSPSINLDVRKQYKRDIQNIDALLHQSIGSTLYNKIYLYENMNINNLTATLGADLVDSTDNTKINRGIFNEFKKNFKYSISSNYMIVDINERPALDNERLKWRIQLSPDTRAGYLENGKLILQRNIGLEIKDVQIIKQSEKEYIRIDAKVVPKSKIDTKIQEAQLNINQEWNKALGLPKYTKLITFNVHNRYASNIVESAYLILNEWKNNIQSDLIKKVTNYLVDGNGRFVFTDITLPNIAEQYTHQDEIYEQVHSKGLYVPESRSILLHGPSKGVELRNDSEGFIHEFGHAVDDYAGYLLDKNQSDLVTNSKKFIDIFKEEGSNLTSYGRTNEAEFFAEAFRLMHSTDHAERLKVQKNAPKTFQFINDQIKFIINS

Structure (SMILES) | inhibition
O=C(CN1CCOCC1)Nc1c(Cl)cc(Cl)cc1Cl | 3.3% (inactive)
CNC(=O)c1nnn(-c2ccccc2)c1C(=O)NC | -0.6% (inactive)
COc1ccccc1NC(=S)N1CCC(NC(=O)C23CC4CC(CC(C4)C2)C3)CC1 | -7.9% (inactive)
Cc1nccn1-c1ccc(NC(=O)[C@H]2O[C@@H](n3cnc4c(N)ncnc43)[C@H](O)[C@@H]2O)cc1 | 0.8% (inactive)
CCn1c(SCC(=O)Nc2ccc(C)cc2)nc2nc3c(cc2c1=O)CCCC3 | -5.9% (inactive)
COc1cc(Cl)ccc1OCc1cc(C(=O)N2CC[C@@H]3CCCC[C@H]3C2)no1 | 0.9% (inactive)
Cc1c(Cl)c([N+](=O)[O-])nn1CC(=O)NCC1CCCO1 (stereo not given) | -2.9% (inactive)
COc1ccccc1CNC(=O)c1cc(-c2cc(F)ccc2OC)n[nH]1 | -4.6% (inactive)
CCOC(=O)C1CCN(Cc2coc3ccc(Cl)cc3c2=O)CC1 | 0.9% (inactive)
CCc1ccc(NC(=O)CS(=O)CC(=O)NCCCc2ccccc2)cc1 (stereo not given) | -1.4% (inactive)
Cc1cccc(N2CCN(C(C)C(=O)N3CCc4ccccc43)CC2)c1C (stereo not given) | -6.6% (inactive)
CCOC1=C2[C@H]([C@H]3C(=O)N(c4ccccc4)C(=O)[C@H]3C1)[C@@H](c1ccccc1)N(S(=O)(=O)c1ccc(C)cc1)[C@H]2c1ccccc1 | 4.4% (inactive)
COCCNc1ncnc2c1nc1n2CCCC1 | 0.3% (inactive)
COc1c(C(=O)N2CCCC2)ccc2ccccc12 | 2.3% (inactive)
Cc1cccc(N2CCN(C(=O)CCS(=O)(=O)c3ccc4c(c3)NC(=O)C(C)S4)CC2)c1C (stereo not given) | -3% (inactive)
CC(=O)c1ccc(N2C(=NC(=O)C(C)C)SC3CS(=O)(=O)CC32)cc1 (stereo not given) | -2.5% (inactive)
Cc1ccc(CSCCNC(=O)CN(c2ccc(F)cc2)S(C)(=O)=O)cc1 | 3% (inactive)
O=C(CNC(=O)c1ccccc1F)c1ccc(Br)cc1 | 0.4% (inactive)
CC(=O)Nc1ccc(Oc2ccc3c(c2)C(=O)NC3=O)cc1 | 30.3% (active)
CCCCC(CC)CNC(=O)C(=O)C1C(=O)Nc2ccccc21 (stereo not given) | -2.2% (inactive)
NC1=NC(=O)C(Cc2cccc(Cl)c2Cl)S1 (stereo not given) | -6.2% (inactive)
COC(=O)Cc1ccc(N(Cc2ccccc2F)S(=O)(=O)c2ccc(Br)cc2)cc1 | -0.1% (inactive)
O=C(O)c1ccc(N/N=C/c2ccc3ncccc3c2)cc1 | -1.5% (inactive)

Structure (SMILES) | inhibition
CCN(Cc1ccccc1)C(=O)CCS(=O)(=O)c1ccc2c(c1)oc(=O)n2C | 0.5% (inactive)
CCOCC(=O)NCc1ccc2c(c1)cc(C)n2C | -2.3% (inactive)
COc1ccccc1N1CCN(CC(=O)NC(=O)NCc2ccco2)CC1 | 2.9% (inactive)
CCc1ccccc1NC(=S)Nc1cc(OC)c(NC(=O)C(C)C)cc1OC | 5.6% (inactive)
COc1ccc(-c2nc3ccccc3n2CCC(C)C)cc1OC | 0.7% (inactive)
CCC(C)(C(=O)Nc1ccccc1C)N(C(=O)CNC(C)=O)c1ccc(C)cc1 (stereo not given) | 0.5% (inactive)
Nc1ncnc2c1cnn2C1CC(O)C(CO)O1 (stereo not given) | -1.1% (inactive)
O=C(COc1ccc(Cl)cc1)NCc1nnc(SCC(=O)NCC2CCCO2)o1 (stereo not given) | -1% (inactive)
COc1ccc(NC(=S)N2CCc3cc(OC)c(OC)cc3C2)cc1 | -2.2% (inactive)
COc1ccc(CN2CC(C(=O)NCCN3CCN(c4ccccc4F)CC3)CC2=O)cc1 (stereo not given) | -1.5% (inactive)
CCCCC(NS(=O)(=O)c1ccc(C)cc1)C(=O)Oc1ccc2c3c(c(=O)oc2c1)CCC3 (stereo not given) | -6.2% (inactive)
CCOC(=O)C1CCCN(C(=O)c2ccc(N(C)C)cc2)CC1 (stereo not given) | -1.5% (inactive)
O=C(Nc1cccc(F)c1)[C@@H]1CCCN1 | 41.3% (active)
Cn1cc(CCC(=O)N2CCCC(C(=O)c3ccc(C(C)(C)C)cc3)C2)cn1 (stereo not given) | -0.9% (inactive)
Cc1ccc(CSCC2Nc3ccc(C(=O)N4CCN(c5ccc(F)cc5)CC4)cc3NC2=O)cc1 (stereo not given) | -0.9% (inactive)
COC(=O)[C@H]1Cc2cnoc2C[C@]1(C)C(=O)O | 4.2% (inactive)
Cc1cc(C)c(CN2CCN(C(=O)Cn3ccc(NC(=O)OCc4ccccc4)nc3=O)CC2)c(C)c1 | -0.5% (inactive)
Cc1ccc2cc(CCNC(=O)c3c(-c4ccccc4Cl)noc3C)c(=O)[nH]c2c1 | -10.3% (inactive)
Cc1ccc(NC(=O)CSCC(=O)N2CCOCC2)cc1 | -4.8% (inactive)
COc1cc(/C=C2\SC(=S)N(Nc3ncc(C(F)(F)F)cc3Cl)C2=O)cc(OC)c1OC | 61.6% (active)
Cc1ccc(-n2ncc3c2CC(C)(C)CC3NC(=O)CCc2cnn(C)c2)cc1 (stereo not given) | 3% (inactive)
CC(=NNC(=S)N1CCCCCC1)c1ccccn1 | 50% (active)
OCC1(Cc2ccccc2C(F)(F)F)CCN(Cc2cccc3cnccc23)CC1 | -3.3% (inactive)

Structure (SMILES) | inhibition
CN(Cc1cn(Cc2ccc(C(F)(F)F)cc2)nn1)C1CN(Cc2cn(Cc3ccc(C(F)(F)F)cc3)nn2)S(=O)(=O)C1 (stereo not given) | -0.1% (inactive)
COc1cc2c(cc1OC)C(C)N(S(=O)(=O)c1cnc(Cl)c(Cl)c1)CC2 (stereo not given) | 3.2% (inactive)
Cc1ccc(NS(=O)(=O)c2ccc(-c3coc(C)n3)cc2)c(C)c1 | -2% (inactive)
CC(C)NC(=O)COCc1cc(-c2ccc3c(c2)OCO3)on1 | -4.5% (inactive)
O=C(NCC(c1ccco1)N1CCc2ccccc21)c1cccc(F)c1 (stereo not given) | -3.6% (inactive)
Fc1ccccc1OCCCCn1cncn1 | 7.4% (inactive)
O=C(O)C1CCCN(CCC=C(c2ccccc2)c2ccccc2)C1 (stereo not given) | -6.7% (inactive)
CCCn1nnnc1NC(=O)COc1ccc(Cl)cc1C | -6.9% (inactive)
NS(=O)(=O)c1ccc(-c2ccc(/C=C3\SC(=O)NC3=O)o2)cc1 | -4.1% (inactive)
CCc1ccccc1NC(=O)CSc1nnc(CCNC(=O)OC(C)(C)C)o1 | -3.1% (inactive)
CCCCN1CC(COc2ccccc2)Oc2cccc(F)c2S1(=O)=O (stereo not given) | -2.2% (inactive)
COC(c1ccccc1)c1nnc(CCC(=O)N2CCN(CCOc3ccccc3)CC2)o1 (stereo not given) | 0.2% (inactive)
COCc1cc(=O)[nH]c(SC)n1 | 45% (active)
Cc1ccccc1N1CCN(C2CCCN(C(=O)c3ocnc3C)C2)CC1 (stereo not given) | -3.3% (inactive)
CC(C)n1c(SCC(=O)Nc2ccccc2N2CCCCC2)nc2c1c(=O)n(C)c(=O)n2C | 0% (inactive)
Cc1cccc(C)c1-n1nnnc1C(CCc1ccccc1)N1CCN(C/C=C/c2ccccc2)CC1 (stereo not given) | -0.9% (inactive)
CCN(CC(=O)Nc1ccccc1C(F)(F)F)C(=O)CSCc1c(C)noc1C | 2.2% (inactive)
COc1cc(NC(=O)CSc2nnc3ccc(-c4ccncc4)nn23)cc(OC)c1 | -3.6% (inactive)
COCc1cc(=O)[nH]c(-c2ccc(C(F)(F)F)cc2)n1 | 13.9% (inactive)
CCOC(=O)c1ccc(NC(=S)N2CCN(c3ccccn3)CC2)cc1 | -15.7% (inactive)
COc1ccccc1C(=O)Nc1ccnn1C1CCN(C(=O)C(C)(C)C)CC1 | -1.9% (inactive)
O=C(/C=C(O)/C=C/c1ccc(O)cc1)/C=C/c1ccc(O)cc1 | 31.4% (active)
OC(c1ccc(Cl)cc1)C(CN1CCOCC1)c1ccccc1 (stereo not given) | 40.7% (active)

Structure (SMILES) | inhibition
CCOc1ccccc1-c1nc(CN2CCC(C(=O)N3CCOCC3)CC2)c(C)o1 | 0.2% (inactive)
COc1ccc(CNC(=O)C(NS(=O)(=O)c2cccc3nsnc23)C(C)C)cc1 (stereo not given) | 0.7% (inactive)
COC(=O)c1ccc(NC(=O)C23CC4CC(C2)CC(n2cnc(Cl)n2)(C4)C3)cc1 | -3.6% (inactive)
O=C(NCc1ccncc1)C(=O)NCC1OCCN1S(=O)(=O)c1ccc(Br)cc1 (stereo not given) | -6.7% (inactive)
CCOc1cc(/C=C(/C#N)c2ccc(Cl)cc2)cc(Cl)c1OCC(=O)O | 2.5% (inactive)
CCc1nc2ccc(C(=O)NC3CCN(Cc4ccccc4)CC3)cn2c1N(C)CCN1CCOCC1 | -2.5% (inactive)
O=S(=O)(NC1CCCC1)c1ccc(-n2cnnn2)cc1 | -2% (inactive)
O=C(CC(c1ccccc1)c1cc(Cl)ccc1O)NCCN1CCOCC1 (stereo not given) | -5.6% (inactive)
O=C1N[C@@H](Cc2ccccc2)C(=O)N2[C@H]1C[C@]1(Br)c3ccccc3N(S(=O)(=O)c3ccccc3)[C@H]21 | -0.3% (inactive)
N#CC(Cc1cc2ccccc2n1S(=O)(=O)c1ccccc1)OCc1ccccc1 (stereo not given) | -10.4% (inactive)
O=C(Nc1nnc(C2CC2)s1)C1=NN(C2CCS(=O)(=O)C2)C(=O)CC1 (stereo not given) | 1.6% (inactive)
CC(=O)OCCN(CCCn1c(-c2ccncc2)nc2ccccc21)c1nc(-c2ccc(C)cc2)cs1 | 41.1% (active)
COc1ccccc1N(CC(=O)Nc1c(C)n(C)n(-c2ccccc2)c1=O)S(=O)(=O)c1ccccc1 | -3.9% (inactive)
CCCC(NC(=O)c1ccccc1)c1nc2ccccc2n1Cc1ccc(C(=O)OC)o1 (stereo not given) | -3.6% (inactive)
COc1ccc(Br)cc1CNCCc1cccc(Cl)c1 | 43.6% (active)
Cc1ccc(OCC(=O)N2CCN(C(=O)c3cccnc3)CC2)cc1 | -7.8% (inactive)
COc1ccc(OCC(=O)NCCc2ccc(S(N)(=O)=O)cc2)cc1 | -1.2% (inactive)
Cc1noc(C)c1CSc1nnc2ccc3ccccc3n12 | -0.1% (inactive)
Cc1cc(Br)ccc1NC(=O)CN(C)C(=O)CN1C(=O)NC2(CCCC2)C1=O | 1.3% (inactive)
COc1ccc(N(CC(=O)NCCSCc2cccc(Cl)c2)S(C)(=O)=O)cc1 | 34.3% (active)
COc1ccc(CC(=O)NC(C)c2ccc(Cl)c(Cl)c2)cc1S(=O)(=O)N1CCOCC1 (stereo not given) | 1.2% (inactive)
